Assay results taken from PubChem BioAssay AID1745846 (National Center for Advancing Translational Sciences (NCATS), 2022).
Screen size: about 1,400 compounds; about 30 (2%) were called active. About 15% were inconclusive and are not listed. Calls follow the shape of the dose curve; as a rule, active = well fitted inhibition curve with a large enough effect; inconclusive = small, poorly fitted or top-dose-only effect; inactive = flat fitted curve, though single readings scatter. Many of the other results were omitted from the sample, so actives are more common in it than they were.

test: Firefly Luciferase Counterscreen for Inhibitors of ATXN expression; conditions: luminescence; series mostly up to 57.5 µM; activity change, negative = inhibition: at the top concentration
Text: University of Utah School of Medicine, Salt Lake City, Utah
Spinocerebellar ataxia type 2 (SCA2) is a multisystem neurodegenerative disease caused by a dominantly acting mutation leading to expansion of a polyQ domain in the ataxin-2 protein (ATXN2). SCA2 patients develop progressive ataxia and later lose function in other neuronal systems. Prominent parkinsonian signs develop in some patients. Like many neurodegenerative disorders, no symptomatic or disease-modifying treatments are known.
The primary objective of the proposed research is to identify compounds inhibiting ATXN2 expression and to test them for efficacy in SCA2 mouse models. We have developed a cell-based assay paired with an in vivo mouse model using identical luciferase expression constructs. This approach takes advantage of an ATXN2-luciferase transgene, with the luciferase gene flanked by the upstream and downstream portions of the ATXN2 gene. Here we describe a 5-7 dose quantitative high thoroughput screen (qHTS) for compounds lowering ATXN2 expression. We screened the NIH Molecular Libraries Small Molecule Repository (MLSMR) and NCGC's mechanistically annotated (MIPE) and drug repurposing (NPC) collections of compounds for lowering expression of an ATXN2-luciferase reporter in HEK-293 cells. The assay is a multiplexed cell viability assay to ensure target reduction in the absence of cytotoxicity. Secondary qHTS assays included a CMV-luciferase reporter expressed in HEK-293 cells as well as a biochemical assay using recombinant luciferase to detect inhibitors of the reporter enzyme. Compounds that inhibit ATXN2 expression but is not cytotoxic were selected for confirmatory and secondary screens.
PROTOCOL TABLE (as described by Inglese J, Shamu CE and Guy RK. 2007)
SEQUENCE No. (e.g., 1, 2, 3, etc.); […] (e.g., Cells, Incubation, Reagent, etc.); VALUE; DESCRIPTION.
2; Compounds; 23 nL; Kalypsis pintool (Wako USA) equipped with a 1536-well pin head.
3; Enzyme; 1 uL; recombinant firefly luciferase (prepared in 50 mM Tris HCl pH7.5, 10 mM MgCl2, 0.05% BSA, 0.01% Tween20) at final concentration of 10 nM. Wells containing buffer only were used as control (set as 100% inhibition when normalizing data).
4; Incubation; 10 min; room temperature.
5; Detection; Luminescence; Viewlux plate reader (PerkinElmer).
NOTES (numbers refer to Sequence numbers above)
1. Luciferase substrate is added to 1536 well, Greiner white assay plate. Evaporation was prevented by covering assay plates with metal lids containing holes to allow gas diffusion.
2. Compounds were added in a dose response manner with the final concentrations of 57, 11.4, 2.28, 0.46, 0.091, 0.018, 0.0037 uM. Vehicle-only plates, with DMSO being pin-transferred to columns 5-48, were inserted uniformly at the beginning and the end of each library to monitor and record any shifts in assay performance.
3. Recombinant firefly luciferase (10 nM final concentration) is added to the assay plate.
5. End-point luminescence is then measured on the Viewlux (PerkinElmer) imager equipped with a clear emission filter using a 2 sec exposure.
Inglese J, Shamu CE and Guy RK, Reporting data from high throughput screening of small molecule libraries, Nature Chemical Biology, 2007, 3(8): 438-441. doi.org/10.1038/nchembio0807-438.
% is scaled to controls: 0 for no effect and ±100 for the full control effect; potency is read from the fitted curve at half-maximal effect.

SMILES	activity change, negative = inhibition	Potency
CC(=O)Nc1ccc(N(CC(O)Cn2c3ccccc3c3ccccc32)S(=O)(=O)c2ccc(C)cc2)cc1 (stereo not given)	1.22% (inactive)	–
O=C(Nc1nc2cc(Cl)ccc2s1)C1CCCN(S(=O)(=O)c2cccc3cccnc23)C1 (stereo not given)	-4.41% (inactive)	–
CC1=NN(c2nc3ccccc3[nH]2)C(=O)C1Cc1ccccc1 (stereo not given)	–	25.1 µM (active)
CCn1c2ccccc2c2cc(/C=N/NC(=O)c3ccccc3)ccc21	-10% (inactive)	–
O=C(Nc1cccc(Br)c1)c1cccc(OC(=S)N2CCOCC2)c1	-13.5% (inactive)	–
O=[N+]([O-])c1cc(Cl)c(O)c2ncccc12	-17.6% (inactive)	–
O=C(CSc1n[nH]c(-c2ccccn2)n1)Nc1ccc(F)cc1	-11.7% (inactive)	–
COc1ccc(CNC(=O)Nc2nc(C(N)Cc3ccc(Cl)cc3)cs2)cc1 (stereo not given)	-1.52% (inactive)	–
NC(=O)c1cccc(-c2ccnc3c2CC(C(=O)Nc2cccc(Oc4ccccc4)c2)O3)c1 (stereo not given)	-7.75% (inactive)	–
CCCCOc1ccc(CSC(=N)N)cc1Cl	-4.4% (inactive)	–
O=C(NC1=CC(=O)c2ccccc2C1=O)c1ccccc1	–	12.6 µM (active)
Cc1nc2c(OCc3ccc(C#N)cc3)cccn2c1N(C)Cc1cccs1	0.28% (inactive)	–
CC(=O)NC(=C(Cl)Cl)S(=O)(=O)c1ccccc1	1.35% (inactive)	–
CC1(C(=O)NCc2ccccc2Br)CCN1C(=O)Cc1ccc(-c2ccccc2)cc1 (stereo not given)	-4.03% (inactive)	–
Cc1ccc(S(=O)(=O)Nc2ccc(O)c3cccnc23)cc1	-7.92% (inactive)	–
O=C(N/N=C/c1sc(N2CCOCC2)nc1-c1ccccc1)c1ccccc1O	-18.3% (inactive)	–
COc1cccc(S(=O)(=O)NCc2ccc(C(=O)Nc3cccc(Cl)c3)cc2)c1	-2.18% (inactive)	–
CCCC[C@@H](CNC)NC[C@H](NCCCCC1CCCCC1)C(C)C	1.22% (inactive)	–
Clc1ccc2nc(-c3ccccn3)c(Nc3ccc4c(c3)OCO4)n2c1	-0.752% (inactive)	–
CCC1=C(CC2NCCc3ccccc32)CC2c3cc(OC)c(OC)cc3CCN2C1 (stereo not given)	-1.08% (inactive)	–
O=C(NCc1ccccc1Cl)C1CCCN(C(=O)Nc2ccc(F)cc2)C1 (stereo not given)	-2.7% (inactive)	–
COc1ccc(NC(=O)c2cc(-c3cc(Cl)ccc3OC)n[nH]2)cc1OC	-15.7% (inactive)	–
O=C(N/N=C/c1cc([N+](=O)[O-])ccc1O)c1c[nH]c2ccccc12	-4.35% (inactive)	–
COc1cc2nc(N(C)C)nc(N)c2cc1OC	-5.16% (inactive)	–
COc1cc(OC)cc(-c2cc3nc(C)c(CCC(=O)O)c(C)n3n2)c1	–	12.6 µM (active)

SMILES	activity change, negative = inhibition	Potency
O=C(CCCN1C(=O)/C(=C/c2ccccc2Cl)SC1=S)NNC(=O)c1ccc(Cl)cc1Cl	4.34% (inactive)	–
CCc1nn2cc(C(=O)c3cc(Cl)ccc3O)cnc2c1-c1ccc(F)cc1	-7.19% (inactive)	–
CCc1sc(C(=O)Nc2nc(-c3ccccn3)cs2)cc1C	–	6.31 µM (active)
Cc1sc(NC(=O)c2cc(-c3ccc(Cl)cc3)nc3ccccc23)c(C(N)=O)c1C	–	25.1 µM (active)
CN1CCC(NC(=O)c2cc(-c3cccc(Br)c3)nc3ccccc23)CC1	-6.79% (inactive)	–
COC1CC(C)C(OC)c2cc(O)cc(c2O)NC(=O)C(C)=CC=CC(C)C(OC(N)=O)C(C)=CC(C)C1OC (stereo not given)	-11.5% (inactive)	–
COc1cc(/C=N\NC(=O)CC#N)ccc1OC/C=C/c1ccccc1	-3.57% (inactive)	–
C[C@@H]1CN([C@H](C)CO)S(=O)(=O)c2ccc(-c3ccc(C#N)cc3)cc2O[C@H]1CN(C)C(=O)Nc1cc(F)ccc1F	4.48% (inactive)	–
Cc1ccc2ccc(C(Nc3ccccn3)c3ccccc3)c(O)c2n1 (stereo not given)	-7.07% (inactive)	–
Cc1nnc(SCC(N)=O)n1CC1CCCO1 (stereo not given)	0.593% (inactive)	–
CCC(c1nnnn1C1CCCC1)N(Cc1cccs1)Cc1cc2cc(C)ccc2[nH]c1=O (stereo not given)	2.95% (inactive)	–
O=C(Nc1ccc(OC(F)(F)F)cc1)N1CCN(c2ccnc3cc(Cl)ccc23)CC1	2.31% (inactive)	–
Cc1nc2c(OCc3cccc(Cl)c3)cccn2c1N(C)Cc1cccs1	-9.31% (inactive)	–
O=C(Nc1ccccc1C(=O)Nc1nnc(C(F)(F)F)s1)c1ccccc1Cl	–	22.4 µM (active)
CN1CCN(c2ccc(-c3cc(NC=O)c4ncc(-c5ccc(F)c(Cl)c5)n4c3)cc2)CC1	–	15.8 µM (active)
CC[C@H]1CN2CCc3cc(OC)c(OC)cc3C2C[C@@H]1C[C@H]1NCCc2cc(OC)c(OC)cc21 (stereo not given in full)	3.56% (inactive)	–
Cc1cc(C(=O)CN2C(=O)c3ccccc3S2(=O)=O)c(C)n1CC1CCCO1 (stereo not given)	–	6.31 µM (active)
Cn1c(=O)c2c(nc(CN3CCN(Cc4ccccc4)CC3)n2Cc2ccc(Cl)cc2)n(C)c1=O	0.959% (inactive)	–
COc1ccc(/C=C2\SC(=S)N(CCCC(=O)Nc3ccccn3)C2=O)cc1OC	-8.48% (inactive)	–
CC(=O)Nc1cccc(-c2ccnc3c2CC(C)(C(=O)Nc2ccc(Cl)c(C(F)(F)F)c2)O3)c1 (stereo not given)	-1.06% (inactive)	–
CC1(C)Cc2ccccc2C(NNC(=O)c2ccccn2)=N1	0.45% (inactive)	–
NS(=O)(=O)c1ccc(CCNc2ncnc3c2c(-c2ccccc2)cn3-c2ccc(F)cc2)cc1	-1.88% (inactive)	–
O=C(CNC(=O)c1ccc(F)cc1)N/N=C/c1cc(Br)ccc1OC(=O)/C=C/c1ccco1	-1.3% (inactive)	–
CC(=O)Oc1ccc(N(C(C)=O)S(=O)(=O)c2ccc(Cl)cc2)c2ccccc12	-17.1% (inactive)	–
Cc1cc(O)c(C)c(O)c1/C=N/NC(=O)c1cccnc1	-2.83% (inactive)	–
